# Inconclusive results are not listed. Where a call stands in place of a potency, no number is given. Active and inactive are the calls of the source. Calls come from the whole dose curve; as a rule, active = well fitted cell-killing curve with a large enough effect; inconclusive = small, poorly fitted or top-dose-only effect, or effect the other way; inactive = no such curve, though single readings can be large or run the other way.
# Assays:
# [1] = Viability qHTS for spleen associated tyrosine kinase inhibitor (SYKi) naive MV4-11 cells (AID 1963823); note: nearly all actives have a fitted effect of over 40% in size
# Outline: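 qHTS, SYK inhibitor-naive MV4-11; 500 cells/well; 72 hr compound exposure, 37 C; CellTiter-Glo added, 10 min RT; luminescence read.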
# [2] = Viability qHTS for spleen associated tyrosine kinase inhibitor (SYKi) drug resistant MV4-11 cells (AID 1963824); note: nearly all actives have a fitted effect of over 35% in size
# Outline: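 SYK inhibitor-resistant MV4-11 AML cells, 500 per well, added to predispensed compounds and incubated 72 hr at 37 C, 5% CO2. Viability measured by CellTiter-Glo luminescence after 10 min at room temperature.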
# Potency is the fitted concentration of half-maximal effect.
SMILES,Potency [1],Potency [2]
CO[C@@H]1CC(OC2CCC3(C)C(CCC45CCC(C6=CC(=O)OC6)C(C)(CCC43)C5=O)C2)O[C@H](C)[C@@H]1O[C@@H]1O[C@H](CO[C@@H]2O[C@H](CO)[C@@H](O)[C@H](O)[C@H]2O)[C@@H](O)[C@H](O)[C@H]1O (stereo partly drawn),0.873 µM (active),0.778 µM (active)
CC/C=C\C(O)C(O)C1=C(C)C(=O)C2(O1)C(=O)NC(OC)(C(=O)c1ccccc1)C2O (stereo not drawn),inactive,inactive
C=CC(=O)N1CCN(C(=O)CNc2cc(-c3ccccc3Cl)c(Cl)cc2OC)CC1,10.3 µM (active),11.6 µM (active)
C[C@@H]1C[C@H](O)/C=C/[C@H](O)[C@@H](O)CC(=O)O1,inactive,inactive
COc1ccc(/C=C/C(=O)O[C@@H]2[C@@H](O)[C@H](C)O[C@@H](O[C@H]3[C@@H]4C=CO[C@@H](O[C@H]5O[C@@H](CO)[C@H](O)[C@@H](O)[C@@H]5O)[C@@H]4[C@@]4(CO)O[C@@H]34)[C@@H]2OC(C)=O)cc1,inactive,inactive
Cc1c(C(=O)NCc2cccnc2)nn(-c2ccc(Cl)cc2Cl)c1-c1ccc(Cl)cc1,inactive,inactive
COc1ccnc2[nH]cc(C(=O)C(=O)N3CCN(C(=O)c4ccccc4)CC3C)c12 (stereo not drawn),inactive,inactive
CCCn1c(=O)c2[nH]c(-c3ccc(OCC(=O)O)cc3)nc2n(CCC)c1=O,inactive,inactive
C[C@]1(O)CC[C@@H]2C(C(=O)O)=CO[C@@H](O[C@@H]3O[C@H](COC(=O)c4ccc(O)cc4)[C@@H](O)[C@H](O)[C@H]3O)[C@@H]21,inactive,inactive
